Screening data as filed in PubChem.
The entries come from a sample that favours hits as a whole.
Pf Dd2 growth – inhibitors of Plasmodium falciparum Dd2 growth. AID 1347417. P. falciparum Dd2 growth, SYBR Green, 72 h. hit rate 4.3% among 120,000. Potency, µM (highest dose often 28.9 µM), inactives show at the highest dose activity, negative = inhibition, actives largely listed as inhibitors; active = well fitted inhibition curve with a large enough effect;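 also: plate controls were DMSO vehicle for no effect and reference drug for full effect; nearly all actives have a fitted effect of over 65% in size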
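Readout: SYBR Green fluorescence, 485 nm excitation, 535 nm emission, after ~16 h lysis at 37C. Before that, Dd2-infected red cells (2.5% hematocrit) grew 72 h with compound, 29 uM top final concentration.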
Starred values were filed as active, the others as inactive; i = inactive; ! = not confirmed by another sample; [ ] = remark or other dose. Potency is read from the fitted curve at half-maximal effect.

SMILES	Pf Dd2 growth
CN(CCCN1CCOCC1)Cc1nc(-c2cccs2)no1	-23%
CN1C(=O)COc2ccc(C(=O)N3CC(C)(C)[C@@](C)(O)C3)cc21	-9%
COCC1CN(C(C)=O)CC12CCN(Cc1c[nH]c3ccccc13)CC2 (centres undefined)	-6%
CC1(CCCCN2CCOCC2)COc2ccc(C(=O)NCc3ccco3)cc2N1 (centres undefined)	-13%[44.1 µM]
CCOc1ccc(CNC(=O)c2ccc3c(c2)N(CC)CCS3)cc1	36%
Cc1ccc(NC(=O)Cn2c(=O)n(Cc3ccco3)c(=O)c3ccc(C(=O)NC4CCCC4)cc32)c(C)c1	1%
OCCCn1cnc(-c2ccccc2)c1-c1ccc(-c2ccn[nH]2)o1	-11%
O=c1cc(-c2cccnc2)oc2c(NCc3ccc(F)cc3)nccc12	11µM*
CCCCN1C(=O)C(O)(CC(=O)c2ccc(C(C)(C)C)cc2)c2ccccc21 (centres undefined)	1.3µM*
CC(=O)Nc1ccc(CN[C@@H]2CO[C@H](CNC(=O)c3cccs3)[C@H]2O)cc1	-16%[44.1 µM]
O=C(CC1COCCN1)N(Cc1cccnc1)Cc1cccnc1 (centres undefined)	4%
O=C(Nc1ccc(Cl)cc1F)c1cc(S(=O)(=O)NC2CCCCCC2)ccc1F	i
COc1cccc(C(=O)NC2CCN(C(=O)c3cc4c(=O)[nH]c(C)cn4n3)CC2)c1	i
COc1ccc(CCNC(=O)c2ccc3c(c2)N(Cc2ccccc2Cl)C(=O)c2ccccc2S3)cc1OC	11µM*
CC(C)NC(=O)NC1CC2(CCN(C(=O)CCC(=O)O)CC2)c2ccccc21 (centres undefined)	6%
CC(C)NC(=O)[C@H]1CN2CCC1C[C@@H]2Cn1cc(CSc2ccccc2)nn1 (some centres undefined)	i
CCOC(=O)c1c(NC(=O)CSc2cn(CCNC(=O)c3ccc(OC)cc3)c3ccccc23)sc2c1CCC2	13µM*
O=C(c1ccc(OC2CCN(C(=O)c3cccs3)CC2)nc1)N1CCOCC1	8%
COC(=O)c1c(NC(=O)c2ccc(S(=O)(=O)N3CCCCC3C)cc2)sc2c1CCN(C(C)C)C2 (centres undefined)	11µM*
CC(C)c1nncn1C1CCN(S(=O)(=O)c2ccc(Cl)cc2)CC1	-16%
COc1ccc(OC)c(NC(=O)CN2C(=O)C(c3ccccc3)=NC23CCCC3)c1	i
Cc1ccccc1C(=O)N1CCC2(C1)C(=O)N(CCc1ccccc1)c1ccccc12 (centres undefined)	-13%
O=C(NCc1cccnc1)[C@@H]1C[C@@H](O)CN1C1CCN(C(=O)c2ccccc2)CC1	-11%
CCN(CC)c1cc(C)c2cc(NC(=O)c3cccc(F)c3)ccc2n1	-6%
COCCN1C(=O)[C@@H]2C[C@@H](CN2C(=O)CC(C)(C)C)Oc2ccccc21	24%[44.1 µM]
SMILES	Pf Dd2 growth
Cc1nc(Nc2ccc(Cl)cc2)cc(-c2ccccc2)n1	8.9µM*
Cc1ccc(-c2noc([C@@H]3Cc4nc[nH]c4CN3C(=O)c3ccc(F)cc3)n2)cc1	i
O=Cc1ccc(N2CCN(C(=O)c3ccncc3)CC2=O)cc1	0%
COc1ccc(NC(=O)N[C@@H]2C=C[C@@H](c3c(C)nn(-c4ccccn4)c3C)C2)cc1	i
COCCc1nncn1C1CCN(S(=O)(=O)c2ccc(OC)cc2)CC1	11%
Cc1ncccc1Oc1ncnc(-c2cc(N)nc3[nH]ccc23)c1C	-19%
Cc1ccc(-c2nnc(C3CN(C(=O)c4ccc(F)cc4F)CC34CCOCC4)o2)cc1 (centres undefined)	i
CCOc1ccc(Nc2sc(C(=O)c3cccc(OC)c3)c(N)c2S(=O)(=O)c2ccccc2)cc1	i
CC(=O)c1ccc(NC(=O)CC2Nc3cccc4cccc(c34)NC2=O)cc1 (centres undefined)	-1%
Cc1cn2nc(C(=O)Nc3ccc(N(C)C)cc3)cc2c(N2CCCC2)n1	0.63µM*
C[S+](=O)([O-])N1CC2(Cc3ccccc31)CN([S+](=O)([O-])c1ccc(C(F)(F)F)cc1)C2	i
Cc1ccc(C)c(C(=O)NCCn2ccn3nc(-c4cc(C)ccc4C)cc3c2=O)c1	i
COc1cc(C)sc1C(=O)N1CCOCC1CC(=O)NCc1cccnc1 (centres undefined)	-11%
CCOc1ccccc1NC(=O)N1CCCCCCNC(=O)CC1c1ccccc1 (centres undefined)	-41%
CCN(CC)CCNC(=O)Cn1ncc2c3ccccc3n(Cc3ccc(Cl)cc3)c2c1=O	5µM*
Cc1nc(CN2CCN(c3cc(C4CC(O)C4)nc(N)n3)CC2)cs1 (centres undefined)	-9%
CNC(=O)NC[C@H]1CCN(Cc2ccncc2F)C[C@H]1N(C)C	27%
O=C1N(c2ccccc2)C[C@H]2CN(CC3CC3)CCN12	-21%[44.1 µM]
CCC1(N2CCN(S(=O)(=O)c3cc(F)cc(F)c3)CC2)CCN(C(=O)NC)C1 (centres undefined)	-14%
O=C(NCc1ccccc1)C1CCN(c2cn[nH]c(=O)c2)C1 (centres undefined)	-13%
Cc1oc2ccn(Cc3ccccc3F)c(=O)c2c1C(=O)NCC1CCCO1 (centres undefined)	-1%
COC(=O)[C@@H]1Cc2ncn(Cc3ccc(OC)cc3)c2CN1Cc1cccc(C#N)c1	13µM*
CCn1nccc1C(=O)N1CCCCCNC(=O)[C@@H]2CCC[C@@H]21	2%
COc1cccc(C(=O)Nc2ccccc2-c2nnc(-c3cccc(OC)c3)o2)c1	i
Cc1cccc(OCC(=O)N2CCC(n3cc(-c4nc(-c5ccccc5)no4)nn3)C2)c1 (centres undefined)	173%
SMILES	Pf Dd2 growth
CCOc1cc(-c2nc(C3CC(=O)N(c4ccc(Cl)cc4)C3)no2)cc(OCC)c1OCC (centres undefined)	30%
Cc1cc(C)nc(-n2nc(C)c3c2N(C)C(=O)CC3c2ccc(Cl)cc2)n1 (centres undefined)	11%
Cc1nnc(SCC(=O)Nc2ccc(N(C)C)cc2)[nH]c1=O	11µM*
Cc1ccccc1NS(=O)(=O)c1ccc2[nH]cc(C(=O)NCCc3ccccc3)c(=O)c2c1	11µM*
COc1ccc(CCNC(=O)c2cc3c(=O)[nH]c(C)cn3n2)cc1OC	i
CCOCCCn1c(=N)c(C(=O)NC2CCCC2)cc2c(=O)n3cccc(C)c3nc21	2.2µM*
Cc1cc(-c2nc3ccncc3[nH]2)c(C)[nH]1	20µM*!
CN(C(=O)CSc1nnc(-c2ccc([N+](=O)[O-])cc2)o1)C1CCCCC1	23%
Cc1noc(C)c1CC(=O)N1CCC2(CC1)CN(C(=O)NC(C)C)Cc1ccccc1O2	14%
COc1ccc(C(=O)N2CCOCC(O)(CN3CCCC3)C2)c(OC)c1 (centres undefined)	10%
CN1C(=O)C2(CCN(C(=O)c3ccccc3)C2)c2ccccc21 (centres undefined)	-15%[44.1 µM]
CC(C)C[C@@H]1N[C@H](C(=O)O)Cc2cn(Cc3nccn3C)c3cccc1c23	i
N#Cc1ccc(CN2CCn3c(nnc3-c3ccc(Cl)cc3)C2)cc1	-14%
Cc1ccc(C)c(CN2C(=O)C(=O)c3ccccc32)c1	-23%
O=C(Nc1ccc(O)c(-c2nc3ccccc3o2)c1)c1cccs1	36%
CCOC(=O)c1ccccc1NC(=O)Nc1cc2c(cc1N1CCCC1)n(C)c(=O)n2C	-39%
Oc1ccc(-c2nc(C3CC3)nc3c2CN(Cc2ccncc2)CC3)cc1	i
CCOc1ccccc1C1NC(=O)N(CC(=O)N(C)c2ccccc2)C2=C1C(=O)OC2 (centres undefined)	-13%
CC(C)c1nc2c(c(-c3ccc(O)cc3)n1)CCN(C(=O)c1ccccc1Cl)CC2	i
c1ccc(NCCn2cc(-c3cncnc3)nn2)cc1	-3%
CC(C)N1C(=O)C2(CCCC2)C1C(=O)N1CCN(C2CCCCC2)CC1 (centres undefined)	10µM*
CNC(=O)Nc1ccc(C2(C(=O)NCc3ccc(F)cc3Cl)CCC2)cc1	-19%
O=C(O)[C@H]1C[C@@H](C(=O)NCc2ccncc2)CN(C(=O)C2CC2)C1	-7%
